# Source: PubChem (National Center for Advancing Translational Sciences (NCATS))
# CHX counter: counter-screen hit for Shiga toxin inhibitors, cycloheximide. cell reporter, cycloheximide protein synthesis inhibition counterscreen. max response, %. hit rate 12% among 300,000. AID 2314; in the data active = max response mostly above about 13%, no sharp cut-off; inactive = mostly below about 14%; also: read at 38.3 µM for the half of the compounds with a filed dose; 0% is about no effect
# Pf growth 96h: inhibits malaria parasite growth, 96 h. P. falciparum luciferase reporter growth, 96 h. Potency, µM (doses to about 28.7 µM), for inactives: at the top dose activity change, negative = inhibition, hits mostly inhibitors. hit rate 6.9% among 320,000. AID 504834; also: potency is read from the fitted curve at half-maximal effect; % is scaled to controls: 0 for no effect and ±100 for the full control effect
#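 Erythrocytes infected with luciferase-expressing P. falciparum were dispensed at 2% hematocrit and 0.05% parasitemia (final), then incubated with compounds 96 hours at 37 C in 5% CO2. Luminescence after detection reagent addition reported growth.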
# Shiga toxin inh: inhibitors of Shiga toxin in Vero cells | Vero cells, Shiga toxin protein synthesis inhibition reporter | inhibition, % at 38.7 µM | AID 2315 | hit rate 9.2% among 290,000; in the data active = inhibition mostly above about 28%, no sharp cut-off; inactive = mostly below about 43%; also: 0% is about no effect
# Pf growth 48h: P. falciparum growth inhibition at 48 hours (one generation); P. falciparum luciferase growth in erythrocytes, 48 h; Potency, µM (titrated, usually from 28.7 µM), for the others: at the top dose activity change, negative = inhibition, most hits filed as inhibitors; hit rate 5.9% among 310,000; AID 504832; also: potency is read from the fitted curve at half-maximal effect; % is scaled to controls: 0 for no effect and ±100 for the full control effect
#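 Luciferase-expressing parasites in RBCs, 2% Hct / 0.1% parasitemia final; RPMI 1640 + 0.5% Albumax; 37 C, 5% CO2, one generation; luminescence read-out, lower signal = inhibition.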
# * = called active by the depositor; u = inconclusive; x = no result given; [ ] = remark or other dose. Sampled rows, rich in hits. Any-hit rate of the full collection: about 21%. Unless noted, calls follow the shape of the dose curve; as a rule, active = well fitted inhibition curve with a large enough effect; inconclusive = small, poorly fitted or top-dose-only effect, or another doubt; inactive = no such curve, though single readings can be large or run the other way.
SMILES,CHX counter,Pf growth 96h,Shiga toxin inh,Pf growth 48h
CCN(C(=O)COC(=O)Cc1ccc(F)cc1)c1c(N)n(Cc2ccccc2)c(=O)[nH]c1=O,x,23.6%,x,6.0%
Cc1cc(C)cc(NC(=S)NCCN(C2CCCCC2)C2CCCC2)c1,-2.2,u,4.2,u
Cc1ccc(C(=O)NCC(=O)N2CCC3(CC2)NCCc2[nH]cnc23)cc1C,-2.0,24.5%,-2.7,-4.1%
Cc1ccc(NC(=O)CSc2nnc(-c3cccs3)o2)cc1S(=O)(=O)N(C)C,26.6*,14.2%,117.0*,59.3%
COc1ccc(CCN(C)C(=O)c2ccc(S(=O)(=O)NCc3ccco3)cc2)cc1OC,54.7*,-1.1%,80.7*,-5.9%
CC1(C)Cc2c(sc3[nH]c(=S)n(Cc4ccco4)c(=O)c23)CO1,16.7,2.62µM*,10.5,-7.0%
CC1CN(Cc2cc(=O)n3ccsc3n2)CC(C)O1 (stereo not given),-2.8,11.7µM*,-14.1,18.4%
O=C(COc1ccccc1)Nc1ccccc1N1CCN(c2ccccc2)CC1,0.7,2.94µM*,-2.4,u
O=C(c1cccs1)N(CCN1CCCCC1)CC1CCCN(C2CCCC2)C1 (stereo not given),35.9*,u,52.6*,-5.4%
COc1c(C)cc(C(=O)C2CCCN(S(=O)(=O)N(C)C)C2)cc1C (stereo not given),3.6,2.94µM*,x,-14.6%
Cc1ccnc(N2CCCC(C(=O)NCc3cccs3)C2)n1 (stereo not given),-1.2,9.28µM*,-5.6,-8.9%
COc1ccc(-c2nnc(SCC(=O)N(Cc3ccccc3)C(C)(C)C)o2)cc1OC,2.1,x,-11.5,11.7µM*
COc1ccccc1NS(=O)(=O)c1cc(C(=O)NCC(c2ccc(F)cc2)N2CCOCC2)ccc1C (stereo not given),x,u,x,11.7µM*
c1ccc(OCc2nn3c(-c4cccnc4)nnc3s2)cc1,0.1,11.7µM*,35.1,u
O=C(Nc1ccc(N2CCOCC2)nc1)c1cccs1,38.4*,181.8%,57.2*,461.3%
CC[C@H](C)[C@H](NC(=O)CNC(=O)[C@H](CCCNC(=N)N)NC(=O)[C@H](CO)NC(=O)[C@H](C)NC(=O)[C@H](Cc1ccc(O)cc1)NC(=O)[C@H](Cc1c[nH]c2ccccc12)NC(=O)[C@H](C)NC(=O)[C@@H]1CCCN1C(=O)[C@H](CC(N)=O)NC(=O)[C@@H](NC(=O)[C@H](CC(=O)O)NC(=O)[C@@H]1CCCN1C(=O)[C@@H](N)[C@@H](C)O)[C@@H](C)CC)C(=O)N[C@@H](CCCNC(=N)N)C(=O)N1CCC[C@H]1C(=O)N[C@H](C(=O)NCC(=O)N[C@@H](CCCNC(=N)N)C(=O)N[C@@H](Cc1ccccc1)C(N)=O)C(C)C,-5.9,x,-9.7,x
Cn1nnnc1Sc1ncnc2scc(-c3ccccc3C(F)(F)F)c12,x,7.38µM*,x,13.1µM*
O=C(c1cnn2ccccc12)N(Cc1ccco1)C1CCCC1,0.9,10.4µM*,-5.8,x
O=C(COC(=O)Cc1ccsc1)Nc1ccc(Cl)cn1,x,-12.6%,x,5.6%
O=C(O)c1c(-c2ccc(Cl)cc2)cn2ccccc12,8.4,100.5%,16.0,91.0%
COc1ccc(-n2ncc3c2CC(C)(C)CC3NC(=O)c2ccoc2C)cc1 (stereo not given),16.7*,u,15.4,u
CCC(=O)N1CCN(c2ccc(NC(=O)c3ccco3)cc2)CC1,27.7*,-7.2%,31.1*,72.8%
NCCO/C=C/[C@H](N)C(=O)O,x,9.8%,x,4.8%
Cc1ccc(SCC(Cc2ccccc2)N2CCN(C)CCC2=O)cc1 (stereo not given),-2.3,x,1.5,x
O=C(/C=C/c1ccco1)Nc1nnc(-c2ccco2)s1,14.4*,17.3%,48.0,38.5%
SMILES,CHX counter,Pf growth 96h,Shiga toxin inh,Pf growth 48h
Cc1occc1C(=O)NNC(=O)c1ccc(Br)o1,-4.1,34.5%,-10.2,7.3%
O=[N+]([O-])c1ccc(COc2cccc(CNc3ccc(F)cc3)c2)cc1,34.5*,-77.5%,37.2*,5.6%
Cc1ccc(C(C)C)c(OCc2n[nH]c(=S)o2)c1,-5.9,41.5%,1.8,17.6%
CCOC(=O)c1cc(C(=O)c2ccccc2O)cn2c(=O)c3c(C)c(C)sc3nc12,-3.0,13.5%,-13.6,9.2%
CC(C)(C)C(=O)Cn1c(NCCCO)nc2ccccc21,-4.4,11.7µM*,-23.9,11.4%
O=C(c1cc(-c2ccco2)on1)N1CCOCC1,27.4*,0.2%,47.4*,56.3%
O=C(NCCc1ccc(C(F)(F)F)cc1)C1CC(=O)N(Cc2ccccc2)C1 (stereo not given),x,10.7%,x,-4.5%
CC(=O)OCON[N+]([O-])=NC1CCCCC1,-2.5,x,11.9,x
Cc1ccc(/C=N/Nc2cc(C)nc(NCc3ccccc3)n2)cc1,18.8*,1.04µM*,29.4,0.586µM*
NC1=NC(c2ccccc2)N=C(Nc2ccccc2)N1 (stereo not given),14.1*,2.94µM*,19.8,4.65µM*
O=C(c1cccc([N+](=O)[O-])c1)c1cc2ccccc2o1,17.4,u,9.0,5.5%
CCOc1ccc(Nc2oc(-c3ccc(Cl)cc3)nc2C#N)cc1,9.8*,16.0%,33.8,31.8%
O=S(=O)(c1cccc(C(F)(F)F)c1)N1CCN(c2nc(-c3cccs3)nc3cc(Cl)ccc23)CC1,-5.3,x,1.7,x
C/C(=N\NC(=O)COc1ccc(C(C)(C)C)cc1)c1ccccc1,-1.7,-9.9%,18.1,-25.3%
COc1ccc(N(CC(=O)Nc2ccccc2OC)S(=O)(=O)c2ccc(OC)c(OC)c2)cc1,-2.9,-18.6%,-8.1,5.3%
CC(C)(C)n1nnnc1C(c1cccs1)N(Cc1ccc(Cl)cc1)CC1CCCO1 (stereo not given),10.5,u,16.7,13.1µM*
O=C(Nc1ccc(Cl)cc1)C1=Cc2ccccc2OC1,82.9*,-16.4%,67.6*,x
O=C(NNC(=O)c1cc(-c2ccco2)nc2ccccc12)c1ccccc1,11.3,u,20.9,u
COc1ccc(NC(=O)c2nn(C)cc2[N+](=O)[O-])cc1,15.4*,0.0%,35.0,120.3%
C[n+]1ccccc1/C=C/c1cc(Br)ccc1O,-2.0,u,2.8,0.738µM*
Cc1ccc(Cn2ccc(C3CC3)n2)cc1,61.9*,101.8%,52.2,116.9%
COc1cccc(C(=O)COC(=O)COc2c(C)cc(C)cc2C)c1,x,u,x,-14.3%
Cc1nc2scc(-c3ccccc3)c2c(=O)n1N,-0.8,-20.1%,-5.3,x
CCN1C=C(Cc2ccc(F)cc2)C2=C(C1)C(c1ccc(F)cc1)C(C#N)=C(N)O2 (stereo not given),-4.1,u,-4.8,x
O=C(O)c1ccccc1CSc1ccccn1,4.4,u,-19.1,11.9%
SMILES,CHX counter,Pf growth 96h,Shiga toxin inh,Pf growth 48h
Cc1ccc(C(=O)N/C(=C/c2ccc(N(C)C)cc2)C(=O)NCC2CCCO2)cc1 (stereo not given),-2.4,0.0%,-8.4,11.9%
Cc1ccn(CCC(=O)Nc2ccc(-c3ccno3)cc2)n1,21.1,u,13.7,6.5%
O=C(O)Cn1cc(C(=O)C2CC2)c2ccccc21,-2.5,x,-14.5,-19.9%
CC1(C)CC(=O)C(N=Nc2ccc(F)cc2)=C(O)C1,5.0,11.6%,-19.8,-9.2%
O=C(Cc1ccccc1)Oc1ccc([N+](=O)[O-])cc1,2.5,u,-8.6,-18.6%
Cc1ccc(NCC(=O)Nc2cccc(F)c2)cc1S(=O)(=O)N1CCCCCC1,-4.9,0.208µM*,31.0,0.262µM*
CCCNC(=O)c1ccc(N2CCC3(CC2)CC(c2cccc(Br)c2)=NO3)c(NC(=O)c2ccc(Cl)c([N+](=O)[O-])c2)c1,x,-4.9%,x,u
COc1ccccc1CN1C[C@@H]2C[C@@H](c3[nH]c4ccc(C)cc4c3C)N3CCC[C@@]23C1=O,7.3,-14.0%,-10.2,7.38µM*
Cc1ccc2c(C)nc(NC3=NCN(CCc4ccccc4)CN3)nc2c1,-5.3,239.5%,-13.0,2.62µM*
O=C(CN(Cc1ccccc1)C(=O)CCC(=O)Nc1ccccn1)NCc1ccc(F)cc1,-4.3,-15.5%,-7.5,-13.3%
O=C(CNc1cccc(F)c1)Nc1cccc(S(=O)(=O)N2CCCCC2)c1,x,34.3%,x,14.5%
